# Screens: PubChem BioAssay, National Center for Advancing Translational Sciences (NCATS)
# Most compounds without a hit are left out; they make up all but 10% or so of the library.
# PLK1 PBD block: blocks phosphopeptide binding to human PLK1 polo-box domain; 360,000 tested, 2.8% active; Potency, µM, without a hit: max response, negative = inhibition, most hits filed as inhibitors; Plk1 PBD binding of FITC phosphopeptide, fluorescence polarization; further: potency means the concentration at half of the fitted maximal effect; series mostly up to about 57 µM; nearly all actives have a fitted effect of over 65% in size
# CCT chaperon mod: changes cytosolic chaperonin activity. AID 651819. purified chaperonin ATPase assay, HTRF ADP detection, 30 min. 360,000 tested, 0.3% active. activity change, % (concentration not given with the values), hits read low; in the data active means activity change below about -30%
#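 ATPase activity: ADP formed was measured by HTRF Transcreener (665/615 nm ratio) after 30 min at 37 deg C with 10 uM ATP. Compounds screened at one 76 uM concentration against 40 or 20 nM TRiC in Tris pH 7.4/KCl/MgCl2/DTT buffer.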
# Sfp inh: inhibitors of Bacillus subtilis Sfp phosphopantetheinyl transferase; Q9F4F7; Biochemical Sfp PPTase activity, qHTS; Potency, µM, for inactives: largest response in the series, negative = inhibition, hits mostly inhibitors; 310,000 tested, 3.5% active;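 further: the enzyme is Sfp with the accession as filed and its product quenches rhodamine fluorescence; potency means the concentration at half of the fitted maximal effect; 0% = enzyme reaction without inhibitor and -100% = no enzyme wells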
#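 Fluorescence-quenching assay: 15 nM Sfp-PPTase preincubated 15 min at room temperature with compound, then 5 uM rhodamine-CoA and 12.5 uM BHQ-2-labelled YbbR peptide added. Fluorescence (ex 525/em 598 nm) read at start and after 30 min; difference gives rate.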
# MmCpn inh: blocks the Methanococcus maripaludis chaperonin Mm-Cpn; purified Mm-Cpn ATPase, ADP Transcreener TR-FRET; Potency, µM (top dose mostly 76.9 µM), inactives show at the highest dose activity, negative = inhibition, actives largely listed as inhibitors; 330,000 tested, 0.031% active; AID 504842; further: potency means the concentration at half of the fitted maximal effect; nearly all actives have a fitted effect of over 80% in size
#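 Eu-cryptate anti-ADP/ADP-d2 competition gives a ratio inversely related to ADP. Enzyme at 25 nM was pre-exposed to compound for 10 min, then given 10 uM ATP for 30 min, 37°C throughout.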
# VDR inhibitor: blocks the human vitamin D receptor; VDR-SRC2-3 peptide fluorescence polarization, 2 h; AID 504847; 400,000 tested, 0.93% active; Potency, µM, for the others: max response, negative = inhibition, hits mostly inhibitors; P11473; further: potency means the concentration at half of the fitted maximal effect
# Target sequence (P11473 whole entry, looked up): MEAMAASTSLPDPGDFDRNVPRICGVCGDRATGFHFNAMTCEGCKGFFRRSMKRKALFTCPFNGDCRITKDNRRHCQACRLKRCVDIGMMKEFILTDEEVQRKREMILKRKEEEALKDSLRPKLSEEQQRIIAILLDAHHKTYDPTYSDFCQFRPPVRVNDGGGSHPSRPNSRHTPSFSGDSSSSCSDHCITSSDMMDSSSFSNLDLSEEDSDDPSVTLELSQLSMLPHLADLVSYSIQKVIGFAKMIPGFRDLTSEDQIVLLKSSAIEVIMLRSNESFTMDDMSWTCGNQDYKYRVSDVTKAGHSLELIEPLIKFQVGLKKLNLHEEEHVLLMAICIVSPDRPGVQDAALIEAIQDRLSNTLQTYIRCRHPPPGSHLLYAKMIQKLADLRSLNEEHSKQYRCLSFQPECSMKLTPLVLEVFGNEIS
#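 Fluorescence polarization assay of small-molecule disruption of VDR binding to coregulator peptide SRC2-3. Compounds and controls pin-transferred, then read after 2 h incubation at ambient room temperature.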
# G9a block: inhibitors of human histone lysine methyltransferase G9a; Q96KQ7; G9a H3K9 monomethylation, AlphaScreen, 2 h; Potency, µM (highest dose often 102 µM), for inactives: top-dose activity, negative = inhibition, actives largely listed as inhibitors; 350,000 tested, 8.8% active; AID 504332; further: potency means the concentration at half of the fitted maximal effect; nearly all actives have a fitted effect of over 75% in size
# Target sequence (Q96KQ7 913-1193 limits assumed): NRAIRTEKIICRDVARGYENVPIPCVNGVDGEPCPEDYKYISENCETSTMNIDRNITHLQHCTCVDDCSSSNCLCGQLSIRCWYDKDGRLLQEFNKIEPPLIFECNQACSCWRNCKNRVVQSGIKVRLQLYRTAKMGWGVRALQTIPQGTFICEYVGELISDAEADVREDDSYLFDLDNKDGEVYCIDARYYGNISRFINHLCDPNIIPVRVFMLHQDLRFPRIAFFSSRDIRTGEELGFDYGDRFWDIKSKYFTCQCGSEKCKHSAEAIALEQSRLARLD
#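 Compounds were preincubated with 20 nM G9a for 15 min, after which biotinylated H3K9 peptide (500 nM) and SAM (20 uM) started a 2 h room-temperature reaction. Monomethylated product was quantified by antibody-based AlphaScreen chemiluminescence.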
# * marks the source's active call; other numbers are inactive results; ? = inconclusive; . = no result shown; ! = repeats disagree; [ ] = another dose, or the depositor's remark. Unless noted, the call rests on the fitted dose curve; in most records, active means well fitted curve in the direction sought with a large enough effect; inconclusive means small, poorly fitted or top-dose-only effect, or another doubt; inactive means no such curve, though single readings can be large; an effect the other way counts as inactive or inconclusive. Unless noted, on the % scale 0 is the no-effect control and ±100 the full control effect.
SMILES,PLK1 PBD block,CCT chaperon mod,Sfp inh,MmCpn inh,VDR inhibitor,G9a block
COc1ccc(-c2ccc(CCC(=O)O)n2-c2cc(Cl)ccc2O)cc1,.,.,.,.,-15%,?
COc1ccc(-c2onc(C)c2C)cc1S(=O)(=O)N(C)Cc1ccco1,.,.,.,.,21%,-6%[59 µM]
O=C(NCCc1ccc(F)cc1)C(=O)NCC(c1cccs1)S(=O)(=O)c1ccc(Cl)cc1 (stereo unspecified),.,.,.,.,8%,-2%[59 µM]
CCOc1ccc(OCC)c(NC(=O)c2cnc3c(-c4ccccc4)c(C)nn3c2C)c1,.,.,.,.,13%,6%[59 µM]
O=C(c1noc2c1CCCC2)N1CCc2c([nH]c3ccccc23)C1c1ccccn1 (stereo unspecified),0%,-1,12%,0%,-10%,50µM*
Oc1ccc(NCc2ccccc2OCc2ccc(Cl)cc2)cc1,.,.,.,.,?,7.9µM*
CCCCCCCCCCCCCCC(F)C(=O)O (stereo unspecified),.,.,23%,.,-15%,19%[59 µM]
COc1ccc(C(=O)/C=C/c2ccccc2)cc1,.,.,-13%,.,25µM*,-3%[2.33 µM]
O=C(Nc1ccc(NC(=O)c2ccccc2)nc1)c1ccncc1,17µM*,-7,10%,1%,?,0%
CCOc1cc(C(N)=O)cc(Br)c1OC,30µM*,2,-17%,3%,1%,25%[59 µM]
CC1Cc2cc(/C(O)=C3/C(=O)C(=O)N(CCN4CCOCC4)C3c3ccc(N(C)C)cc3)ccc2O1 (stereo unspecified),-10%,-1,3%,0%,-2%,?
CCOC(=O)C1CCN(C(=O)c2ccc3c(c2)sc2nc(-c4ccccc4)cn23)CC1,.,.,.,.,11%,-2%[59 µM]
COc1ccc(OCc2nnc3n2N=C(c2ccc(C)cc2)CS3)cc1,-19%,-1,6%,-2%,8%,?
COc1ccc2[nH]cc(CCNC(=O)Nc3ccccc3)c2c1,-10%,-1,5%,0%,-2%,-26%
COc1ccccc1Nc1cc(C)nc(Nc2ccccc2OC)n1,6%,-4,.,0%,1%,2.2µM*
CN(C)CCn1c2c(c(SCC(=O)Nc3cccc4ccccc34)nc1=O)CCC2,-3%,0,.,-2%,6%,12%[0.501 µM]
CN1CCc2c(sc(N)c2C(N)=O)C1,?,-1,56µM*,0%,-6%,?
CC(C)(C)C(=O)NC(=S)Nc1sc2c(c1C(N)=O)CCC2,?,-9,45µM*,-1%,5%,5.6µM*
O=S(=O)(Nc1cccc(Cl)c1)c1ccc2[nH]c3c(c2c1)CCCCCC3,.,.,.,.,6%,-9%[59 µM]
CCCC(=O)NC(=S)Nc1cccc(NC(=O)c2ccc(Cl)cc2Cl)c1,27µM*,2,2%,0%,-6%,-33%
CC1CCCCN1C(=O)CSc1nc2ccccc2nc1Cc1ccc(Cl)cc1 (stereo unspecified),.,.,.,.,5%,17%[59 µM]
Cc1cc2[nH]c3c(c[n+](C)c4ccccc34)c2cc1C,2%,0,-23%,0%,3%,18µM*
CN(C)CCCN(C(=O)c1ccc(C(=O)c2ccccc2)cc1)c1nc2cc3c(cc2s1)OCCO3,-7%,1,-18%,2%,-9%,.
CC1CCc2nc3ccc(S(=O)(=O)N4CCC(C(=O)N5CCCCC5)CC4)cc3c(C(=O)O)c2C1 (stereo unspecified),0%,0,6%,-2%,-3%,45µM*
Cc1ccn2c(Nc3c(C)cccc3C)c(-c3ccsc3)nc2c1,.,.,.,.,-6%,10µM*
SMILES,PLK1 PBD block,CCT chaperon mod,Sfp inh,MmCpn inh,VDR inhibitor,G9a block
O=C(O)/C=C/c1ccc(OCc2cccc(F)c2)cc1,30µM*,-7,1%,0%,?,-29%
CC(=O)N1CCc2ccc(C(=O)CN3CCN(c4cccc(C)c4C)CC3)cc21,.,.,-4%,0%,.,?
COc1ccc(-c2ncccc2OC(=O)C23CC4CC(CC(C4)C2)C3)cc1OC,-2%,0,-4%,-2%,4%,45µM*
O=C(O)C1Nc2c(cccc2C(F)(F)F)C2C=CCC12 (stereo unspecified),.,.,50µM*,-2%,.,2.5µM*
CCC(C(=O)O)n1c2ccccc2c2cn[nH]c(=O)c21 (stereo unspecified),-18%,-25,6%,-2%,-13%,45µM*
COc1ccc(NC(=O)c2ccc3c(c2)CCN3S(=O)(=O)c2ccc(C)cc2)cc1Cl,.,.,.,.,5%,-24%[59 µM]
O=c1[nH]cnc2c1nc(Cl)n2C1OC(CO)C(O)C1O (stereo unspecified),.,.,3%,.,1%,.
C[N+]1(CCCOC(=O)C2(c3ccccc3)CCCC2)CCOCC1,-6%,-1,2%,-1%,3%,7.9µM*
NC(Cc1cccc(-c2ccccc2CP(=O)(O)O)c1)C(=O)O (stereo unspecified),.,.,.,.,0%,9.5µM*!
COc1ccc(N2CCN(C(=O)c3oc4ccccc4c3NC(=O)Cc3ccc(OC)c(OC)c3)CC2)cc1,-13%,-4,-5%,-6%,-7%,28µM*
CCc1ccc(/C(C)=N\Nc2ccc([N+](=O)[O-])cc2)cc1,2%,-1,-1%,-4%,-4%,32%[0.501 µM]
COc1ccc(NC(=S)NNC(=O)COc2ccc(Cl)cc2Cl)cc1,-27%,-4,-10%,2%,-14%,20µM*
CCOCCCNC(=O)C1CCN(Cc2cccc(OCc3ccccc3)c2)CC1,0%,0,-2%,-1%,-1%,35µM*
COc1ccccc1N1CCN(C(=O)CSc2nnc(NC(=O)C3CC3)s2)CC1,-6%,-3,-2%,-1%,1%,-7%
Cc1nn(CC(=O)Nc2ccccc2C(F)(F)F)c(=O)c2cccn12,-2%,0,13%,0%,-16%,3.2µM*!
COc1ccc(NC(=O)C2=C(C)Nc3nc(SCc4ccc(C)cc4C)nn3C2c2cccc(OC)c2OC)cc1 (stereo unspecified),.,.,.,.,5%,5%[59 µM]
CCc1cc(=S)n2c([nH]c3ccccc32)c1C#N,?,-1,45µM*,-1%,?,4µM*
O=c1c(-c2cc(F)cc(F)c2)nc2cnc(N3CCOCC3)nc2n1C1CC1,.,.,-8%,.,-18%,-6%[12.7 µM]
COc1ccc(Cn2c(CO)cnc2SCc2ccc(F)cc2)cc1,.,.,.,.,9%,-37%[59 µM]
